Assay outcomes from PubChem.
Shown are actives, neighbours in structure and some others; about 10% of the full set was active somewhere.
GLS inh = qHTS for Inhibitors of Glutaminase (GLS) | Glutaminase kidney isoform, mitochondrial (Homo sapiens), O94925 | hit rate 0.21% among 410,000 | Potency, µM (titrated, usually from 45.5 µM), for inactives: at the top dose activity change, negative = inhibition, hits mostly inhibitors | GLS enzymatic activity, qHTS titration; note: % is set by controls: 0 for no effect and ±100 for the full control effect
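hKGA; 45 mM KH2PO4 pH 8.2 + 0.02% Tween-20; cpd via pin tool; 1 mM Gln soln; GluOx/HRP/Amplex Red; RT 30 min; fluor. t0 & final.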
HP1b chromo inh = HTS for Inhibitors of HP1-beta Chromodomain Interactions with Methylated Histone Tails; Chromobox protein homolog 1 (Homo sapiens), P83916; AlphaScreen HP1-beta / biotin-H3K9me3 peptide binding; Potency, µM (titrated, usually from 114 µM), for inactives: at the top dose activity change, negative = inhibition, actives largely listed as inhibitors; hit rate 0.56% among 390,000; AID 540317, 2011; note: nearly all actives have a fitted effect of over 70% in size
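HP1-beta protein (50 nM final) preincubated 30 min at room temperature with biotinylated H3(1-18)K9me3 peptide (50 nM) in PBS pH 7.4, 0.01% Tween-20, then compound added for 30 min. AlphaScreen streptavidin donor/nickel chelate acceptor beads (10 ug/mL final), 30 min dark, luminescence read.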
JMJD2A Tudor inh = qHTS Assay for Inhibitors of JMJD2A-Tudor Domain; AlphaScreen JMJD2A-Tudor / H3K4me3 peptide binding; Potency, µM (top dose mostly 114 µM), inactives show top-dose activity change, negative = inhibition, most hits filed as inhibitors; hit rate 4.4% among 390,000; note: % is set by controls: 0 for no effect and ±100 for the full control effect; nearly all actives have a fitted effect of over 50% in size
Target sequence (O75164 whole entry, looked up, the tested form may be a part): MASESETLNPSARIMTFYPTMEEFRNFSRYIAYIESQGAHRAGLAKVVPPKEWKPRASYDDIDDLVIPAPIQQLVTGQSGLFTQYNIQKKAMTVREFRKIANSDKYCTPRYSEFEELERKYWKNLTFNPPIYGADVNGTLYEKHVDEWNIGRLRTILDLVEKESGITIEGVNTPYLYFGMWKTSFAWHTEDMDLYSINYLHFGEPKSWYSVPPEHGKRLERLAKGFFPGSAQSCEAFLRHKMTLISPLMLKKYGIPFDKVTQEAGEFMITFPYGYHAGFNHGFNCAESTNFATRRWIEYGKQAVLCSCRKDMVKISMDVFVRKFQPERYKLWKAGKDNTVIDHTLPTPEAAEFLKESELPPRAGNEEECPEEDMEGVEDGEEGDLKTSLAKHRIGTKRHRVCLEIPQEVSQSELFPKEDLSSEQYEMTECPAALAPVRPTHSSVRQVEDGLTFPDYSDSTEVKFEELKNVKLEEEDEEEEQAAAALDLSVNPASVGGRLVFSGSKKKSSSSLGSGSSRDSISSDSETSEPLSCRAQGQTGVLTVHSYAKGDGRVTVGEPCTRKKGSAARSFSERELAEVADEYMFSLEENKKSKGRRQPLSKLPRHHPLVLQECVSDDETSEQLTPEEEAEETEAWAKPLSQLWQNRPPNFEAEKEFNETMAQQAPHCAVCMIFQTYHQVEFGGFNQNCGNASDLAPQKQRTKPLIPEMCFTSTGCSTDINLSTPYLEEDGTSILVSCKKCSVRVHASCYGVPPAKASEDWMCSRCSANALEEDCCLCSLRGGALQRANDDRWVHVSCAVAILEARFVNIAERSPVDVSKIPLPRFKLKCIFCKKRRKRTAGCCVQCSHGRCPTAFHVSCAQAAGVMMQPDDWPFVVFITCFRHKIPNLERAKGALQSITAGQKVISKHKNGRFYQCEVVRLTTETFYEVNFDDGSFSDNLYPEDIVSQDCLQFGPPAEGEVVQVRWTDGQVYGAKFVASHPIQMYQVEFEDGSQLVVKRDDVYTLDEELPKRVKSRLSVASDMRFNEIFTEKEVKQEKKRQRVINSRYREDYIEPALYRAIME
BAZ2B inh = qHTS Assay for Inhibitors of BAZ2B. AID 504333, 2011. Bromodomain adjacent to zinc finger domain protein 2B (Homo sapiens), Q9UIF8. Potency, µM (titrated, usually from 114 µM), without a hit: at the highest dose activity change, negative = inhibition, most hits filed as inhibitors. AlphaScreen BAZ2B-H3K14Ac peptide displacement. hit rate 4.4% among 360,000; note: % is set by controls: 0 for no effect and ±100 for the full control effect; nearly all actives have a fitted effect of over 60% in size
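Protein-peptide AlphaScreen: BAZ2B 50 nM, b-H3K14Ac 50 nM, 1x PBS pH 7.4 + 0.01% Tween-20. Preincubation 30 min RT; cpd 30 min RT (top 110 uM); beads 20 min RT, light-protected.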
G9a block = qHTS Assay for Inhibitors of Histone Lysine Methyltransferase G9a. Histone-lysine N-methyltransferase EHMT2 (Homo sapiens), Q96KQ7. G9a H3K9 monomethylation, AlphaScreen, 2 h. Potency, µM (top dose mostly 102 µM), inactives show at the highest dose activity, negative = inhibition, usual class: inhibitors. hit rate 8.8% among 350,000; note: % is set by controls: 0 for no effect and ±100 for the full control effect; nearly all actives have a fitted effect of over 75% in size
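Step 1: enzyme (final 20 nM) with compound, 15 min RT. Step 2: substrate peptide 500 nM and SAM 20 uM, 2 h RT. Step 3: anti-H3K9me1 antibody and AlphaScreen beads, 10 min, then plate read.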
* marks the source's active call; other numbers are inactive results; ? = inconclusive; . = no result given; [ ] = remark or other dose. Calls come from the whole dose curve; as a rule, active = well fitted curve in the direction sought with a large enough effect; inconclusive = small, poorly fitted or top-dose-only effect, or another doubt; inactive = no such curve, though single readings can be large; an effect the other way counts as inactive or inconclusive. Potency is the fitted concentration of half-maximal effect.

SMILES	GLS inh	HP1b chromo inh	JMJD2A Tudor inh	BAZ2B inh	G9a block
CCSc1nnc(NC(=O)c2ccco2)s1	9.4%	15.1%	-5.9%	8.2%	-33.2%[59 µM]
COc1ccc(/C=N/N2CCN(C3c4ccccc4-c4ccccc43)CC2)cc1OC	13.9%	8.8%	-21.8%	-34.5%	7.6%[59 µM]
O=C(Nc1ccccc1)Nc1c(F)cccc1F	1.0%	19.5%	-11.1%	-19.3%	-18.8%
Cn1c(-c2ccc3c(c2)OCO3)cnc1NC(=O)CCC(=O)NCCc1ccccc1	2.0%	-18.2%	56.2µM*	?	-21.0%
C=C(C)C(=O)N1CC2(CC(c3cccc(NC(=O)/C=C\C=C/C)c3)=NO2)C[C@H]1C(N)=O (stereo not given in full)	3.1%	-22.0%	11.2µM*	-16.9%	?
CN(C)CCCNCCCNC(=O)/C=N/O	-1.4%	11.8%	?	-5.9%	31.6µM*
COC(=O)c1ccc(=O)c2nc3/c(=C/O)c(O)cc(=O)c3[nH]c12	5.01µM*	-69.1%	0.631µM*	0.708µM*	0.794µM*
COc1ccc(C(=O)Cn2c(C)nc([N+](=O)[O-])c2Br)cc1	-0.6%	27.0%	-10.5%	-0.2%	7.6%
Cc1ccc(NC(=O)CSc2nnc(-c3cccnc3)s2)cc1	0.8%	33.1%	-6.0%	20.2%	79.4µM*
O=C(C1CCN(C2CC(=O)N(c3cccc(Cl)c3)C2=O)CC1)N1CCCCCC1 (stereo not given)	1.5%	40.0%	-15.4%	3.5%	10µM*
COc1ccc(CCNC(=O)c2ccc3c(c2)N(Cc2ccc(F)cc2)C(=O)CS3)cc1OC	2.6%	59.2%	-34.3%	13.0%	?
Cc1cc(C(=O)CSc2nnc(NCc3ccccc3)s2)c(C)n1C	12.5%	-22.1%	?	?	?
CCn1cc(C(=O)N(C)c2ccc(C(C)C)cc2)c2cc(OC)c(OC)cc2c1=O	-1.1%	28.0%	-19.8%	-5.2%	-39.5%[59 µM]
CNC(C)C#Cc1ccc2oc3cccc(OC)c3c(=O)c2c1 (stereo not given)	11.5%	27.2%	-15.5%	-23.2%	44.7µM*
Cc1ccc(-c2[nH]ncc2CNCc2ccc(CN(C)C)cc2)cc1	.	33.9%	-9.9%	.	.
COc1cccc(-c2cncnc2N(C)Cc2ccco2)c1	.	.	.	.	-44.2%[0.501 µM]
CCc1ccc(CN(C(=O)c2ccc(OC)cc2)C2CCS(=O)(=O)C2)cc1 (stereo not given)	-1.7%	14.3%	6.9%	0.9%	8.2%[59 µM]
CC(C)CC(O)(CC(C)C)C(=O)NNc1ccccc1	18.5%	43.9%	-11.3%	8.6%	?
CCOC(=O)c1coc(C(=O)OCC)c1C(=O)OCC	-4.8%	10.3%[57 µM]	8.3%	.	.
CC(C)=CCN1CCN(Cc2cnc(-c3ccccc3)s2)CC1CCO (stereo not given)	-2.0%	31.9%	-10.5%	0.3%	6.6%
CCC(CO)NC(=O)C(=O)Nc1c2c(nn1-c1ccc(F)cc1)CSC2 (stereo not given)	4.9%	3.8%	-4.2%	0.2%	?
COc1ccc(NC(=O)CSc2nccn2-c2ccccc2)c(OC)c1	-4.8%	-22.4%	-32.7%	?	?
Clc1ccc(-c2nnc(-c3ccc(Br)cc3)c(N3CCSCC3)n2)cc1	-7.6%	3.0%	-22.0%	?	39.5%[12.7 µM]
COc1cc(/C=N/NC(=O)c2ccccc2O)ccc1OCC(=O)Nc1ccccc1	-0.7%	57.8%	-23.6%	79.4µM*	-4.9%[59 µM]
Clc1cc(NCc2cccs2)ccc1N1CCOCC1	11.4%	-22.6%	?	50.1µM*	11.2µM*
COc1ccc(-c2nnc3sc(C(C)N4C(=O)c5ccccc5C4=O)nn23)cc1 (stereo not given)	-8.1%	0.3%	17.8µM*	-5.8%	?
COc1ccc2sc3cccc(NCCN(C)C)c3c(=O)c2c1	50.7%	.	.	.	.
CCOC(=O)c1c(NC(=O)C2CCCO2)sc2c1CCC2 (stereo not given)	-4.4%	6.4%	-5.2%	-36.3%	0.2%[59 µM]
